Source: PubChem BioAssay (Tox21)
Values without a mark were called inactive. Active and inactive are the calls of the source. Calls come from the whole dose curve; as a rule, active = well fitted curve in the direction sought with a large enough effect in the repeat runs; inconclusive = weak or mixed curves; inactive = flat fitted curve, though single readings scatter.

Assay: qHTS assay to test for compound auto fluorescence at 460 nm (blue) in HepG2 cell free culture (AID 720685)
Conditions: Cell-free culture medium, blue autofluorescence 405/460 nm; series mostly up to 91.3 µM; fluorescence, % of fluorescent control: at the top concentration
Procedure, shortened: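 Compound (23 nL) or DMSO pinned into cell-free MEM with 10% FBS; blue fluorescence read at 405/460 nm excitation/emission, expressed as auto-fluorescence equivalency to triamterene.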
% is set by controls: 0 for no effect and ±100 for the full control effect.

Structure (SMILES)	outcome	fluorescence, % of fluorescent control
CCCCC(CC)COC(=O)C(C#N)=C(c1ccccc1)c1ccccc1 (stereo not given)	inactive	–
O=C(Oc1ccccc1)c1ccccc1	inactive	–
CC1CCC(C(C)C)C(O)C1 (stereo not given)	inactive	–
CCCCCCCCCCCCOCCO	–	-0.0723%
O=C(O)[C@H](O)[C@@H](O)[C@H](O)[C@H](O)CO	inactive	–
CCCSc1ccc2nc(NC(=O)OC)[nH]c2c1	inactive	–
O=C(O)CCCC[C@@H]1SC[C@@H]2NC(=O)N[C@@H]21	inactive	–
CCc1ccc(CCOc2ccc(CC3SC(=O)NC3=O)cc2)nc1 (stereo not given)	inactive	–
COc1ccc2cc([C@H](C)C(=O)O)ccc2c1	inactive	–
COCCCOc1ccnc(CS(=O)c2nc3ccccc3[nH]2)c1C (stereo not given)	inactive	–
O=C(O)c1cc(C(=O)O)cc(S(=O)(=O)O)c1	inactive	–
Cc1ccc2oc(=O)ccc2c1	inactive	–
Cc1occc(=O)c1O	inactive	–
CCN(CC)c1ccc(C(=O)c2ccccc2C(=O)O)c(O)c1	inactive	–
CC(c1cc2ccccc2s1)N(O)C(N)=O (stereo not given)	inactive	–
CC(C)c1ccc(S(=O)(=O)O)cc1	inactive	–
O=C(O)c1ccccc1C(c1ccc(O)cc1)c1ccc(O)cc1	–	-0.0015%
OCc1cccnc1	inactive	–
COS(C)(=O)=O	inactive	–
CCCCCC/C(C=O)=C\c1ccccc1	inactive	–
CCCCCC1=CCCC1=O	inactive	–
CCCCCOC(C)=O	inactive	–
C#C[C@]1(O)CC[C@H]2[C@@H]3CCC4=CC(=O)CC[C@@H]4[C@H]3CC[C@@]21C	inactive	–
CCCCC(CC)COC(=O)CCCCC(=O)OCC(CC)CCCC (stereo not given)	inactive	–
COc1ccc(NC(C)=O)cc1N	inactive	–
